Data reported in the supplement of paper PMC11060735.
Counter-ions that a name gives are not always drawn. In all, about 1,800 compounds went through this assay and about 50 (3%) showed activity. Many of the other results were omitted from the sample, so actives are more common in it than they were. A number with no mark means an inactive call.

Test system: mouse p16Ink4a+/- lung fibroblasts (INKBRITE, bleomycin-injured)
Assay: percentage of GFP+ (p16Ink4a+) fibroblasts among all cells in well; higher = less depletion of p16Ink4a+ cells, active = 20 or less
Details: 1 µM; 3 days

Structure (SMILES)	percentage of GFP+
Cc1nn(-c2ccccc2)c(C)c1/C=N/N1CCN(Cc2ccccc2)CC1	48.6%
C#Cc1cccc(Nc2ncnc3cc(OCCOC)c(OCCO)cc23)c1	54.2%
O=c1c(-c2ccc(O)cc2)coc2cc(O)cc(O)c12 [Genistein]	47.5%
Nc1nc(Cl)nc2c1ncn2[C@@H]1O[C@H](CO)[C@@H](O)[C@@H]1F [Clofarabine]	35.5%
COc1c(C)cnc(Cn2cnc3c(Cl)nc(N)nc32)c1C	7.81% (active)
Cn1c(=O)c(F)c(Nc2ccc(I)cc2F)c2c(=O)n(C[C@@H](O)CO)cnc21	28.4%
CC[C@H](/C=C/[C@@H](C)[C@@H]1CC[C@H]2[C@@H]3CC=C4C[C@@H](O)CC[C@]4(C)[C@@H]3CC[C@@]21C)C(C)C [Stigmasterol]	44.8%
NC(=O)c1noc([C@H](CCCC2CCCCC2)CC(=O)NO)n1	47%
CC(C)C[C@H](NC(=O)[C@H](CCc1ccccc1)NC(=O)CN1CCOCC1)C(=O)N[C@@H](Cc1ccccc1)C(=O)N[C@@H](CC(C)C)C(=O)[C@@]1(C)CO1 [Carfilzomib]	4.67% (active)
Cc1nc(O)c(C#N)cc1-c1ccncc1 [Milrinone]	37.8%
CC[C@]1(O)C[C@@H]2CN(CCc3c([nH]c4ccccc34)[C@@](C(=O)OC)(c3cc4c(cc3OC)N(C)[C@@H]3C45CCN4CC=C[C@](CC)([C@H]45)[C@@H](OC(C)=O)[C@]3(O)C(=O)OC)C2)C1 (some centres undefined) [Vinblastine]	24.8%
COc1ccc(Cn2ccc3ccc(C(=O)NO)cc32)cc1	47.2%
COc1cc(/C=C/C(=O)/C=C(O)/C=C/c2ccc(O)c(OC)c2)ccc1O	38.1%
COC(=O)[C@H](Cc1ccccc1)NC(=O)[C@@H](N)CC(=O)O [Aspartame]	44.2%
COc1c(C)c(C(=O)c2ccc(N)c(C(=O)O)c2)n2ccccc12	39%
Nc1ccccc1NC(=O)c1ccc(CNc2nccc(-c3cccnc3)n2)cc1 [Mocetinostat]	12.6% (active)
Cc1ccc(C(=O)Nc2ccc(CN3CCN(C)CC3)c(C(F)(F)F)c2)cc1C#Cc1cnc2cccnn12 [Ponatinib]	31.2%
Nc1ccccc1NC(=O)c1ccc(CNC(=O)OCc2cccnc2)cc1 [Entinostat]	32%
CC(C)c1nc(CN(C)C(=O)N[C@@H](CCN2CCOCC2)C(=O)N[C@H](CC[C@H](Cc2ccccc2)NC(=O)OCc2cncs2)Cc2ccccc2)cs1 [Cobicistat]	43.4%
C=CCNC(N)=S [Allylthiourea]	35%
CCC(=O)Nc1cccc(Oc2nc(Nc3ccc(N4CCN(C)CC4)cc3OC)ncc2Cl)c1	42.3%
C[C@]12CC[C@@H]3c4ccc(O)cc4CC[C@H]3[C@@H]1C[C@@H](O)[C@@H]2O [Estriol]	49.2%
COc1cc([C@@H]2c3cc4c(cc3[C@@H](O[C@@H]3O[C@@H]5CO[C@@H](c6cccs6)O[C@H]5[C@H](O)[C@H]3O)[C@H]3COC(=O)[C@H]23)OCO4)cc(OC)c1O [Teniposide]	21.1%

Structure (SMILES)	percentage of GFP+
COc1cccc2c1C(=O)c1c(O)c3c(c(O)c1C2=O)C[C@@](O)(C(C)=O)C[C@@H]3O[C@H]1C[C@H](N)[C@H](O)[C@H](C)O1 [Daunorubicin]	24.3%
O=C(Cc1ccc(-c2ccc(OCCN3CCOCC3)cc2)cn1)NCc1ccccc1	30.9%
Nc1cccc2c1C(=O)N(C1CCC(=O)NC1=O)C2=O (centres undefined) [Pomalidomide]	46.7%
CO[C@H]1/C=C\C=C(/C)C(=O)NC2=CC(=O)/C(=N\CCN(C)C)C(=C2O)C[C@@H](C)C[C@H](OC)[C@H](O)[C@@H](C)/C=C(\C)[C@@H]1OC(N)=O [Alvespimycin]	12.4% (active)
OCc1c[nH]c2ccccc12 [Indole-3-carbinol]	47%
O=C(Nc1ccccc1Br)N[C@@H]1CCN(c2ccc(C(F)(F)F)cn2)C1	39.1%
O=C(/C=C\n1cnc(-c2cc(C(F)(F)F)cc(C(F)(F)F)c2)n1)N1CC(F)(F)C1	24.1%
O=C(Nc1ccc(OC(F)(F)F)cc1)c1sccc1NCc1ccnc2ccccc12	30.4%
CN1c2cc(O)c(N=NC(N)=O)cc2CC1S(=O)(=O)O (centres undefined) [Carbazochrome sodium sulfonate]	43%
CC(=O)SCC(Cc1ccccc1)C(=O)NCC(=O)OCc1ccccc1 (centres undefined) [Racecadotril]	45%
O=C(O)C[C@H](O)C[C@H](O)/C=C/c1c(C2CC2)nc2ccccc2c1-c1ccc(F)cc1 [Pitavastatin Calcium]	22.1%
O=C(/C=C\n1cnc(-c2cc(C(F)(F)F)cc(C(F)(F)F)c2)n1)NNc1cnccn1 [Selinexor (KPT-330)]	14.7% (active)
CC(C(=O)O)c1ccc2c(c1)[nH]c1ccc(Cl)cc12 (centres undefined) [Carprofen]	45.4%
O=C(c1ccc(OCCN2CCCCC2)cc1)c1c(-c2ccc(O)cc2)sc2cc(O)ccc12 [Raloxifene]	16.8% (active)
COc1ccccc1N1CCN(CCN2C(=O)CC3(CCCC3)CC2=O)CC1 [Bmy 7378 Dihydrochloride]	43.4%
COC1=C2C[C@@H](C)C[C@H](OC)[C@H](O)[C@@H](C)/C=C(\C)[C@H](OC(N)=O)[C@@H](OC)/C=C/C=C(\C)C(=O)/N=C(/C=C1O)C2=O [Geldanamycin]	13.5% (active)
CC(C)c1cc(C(C)C)c(CC(=O)NS(=O)(=O)Oc2c(C(C)C)cccc2C(C)C)c(C(C)C)c1 [Avasimibe]	53.1%
CN1CCN(C2=Nc3ccccc3Oc3ccc(Cl)cc32)CC1 [Loxapine]	51.2%
CC(=O)O/N=C1/C(=O)N(Cc2cc(Cl)ccc2Cl)c2ccc(Cl)cc21	51.6%
Cc1nc2n(c(=O)c1CCN1CCC(c3noc4cc(F)ccc34)CC1)CCCC2 [Risperidone]	42.6%
O=C(/C=C/c1ccc(CN(CCO)CCc2c[nH]c3ccccc23)cc1)NO [Dacinostat]	4.88% (active)
Cc1cccc(CC(=O)N2CCc3c2ccc(-c2cn(C)c4ncnc(N)c24)c3F)n1	45%
Oc1ccc(/C=C/c2cc(O)cc(O)c2)cc1 [Resveratrol]	42.8%

Structure (SMILES)	percentage of GFP+
Cc1ccc(NC(=O)c2ccc(CN3CCN(C)CC3)cc2)cc1Nc1nc(-c2cccnc2)cs1 [Masitinib]	30.8%
Cc1cc(Nc2cc(CN3CCOCC3)c3nc(C)c(Cc4ccc(Cl)cc4F)n3n2)[nH]n1	43.7%
CC1(C)CC(=O)c2c(C(F)(F)F)nn(-c3ccc(C(N)=O)c(N[C@H]4CC[C@H](O)CC4)c3)c2C1	6.92% (active)
CC(C)(C)c1cc(C(C)(C)C)c(NC(=O)c2cnc3ccccc3c2O)cc1O [Ivacaftor]	38%
OCCn1cc(-c2cnc3nnn(Cc4ccc5ncccc5c4)c3n2)cn1	41.7%
CNC(=O)[C@H](Cc1ccccc1)NC(=O)[C@H](CC(C)C)[C@H](CSc1cccs1)C(=O)NO [Batimastat]	41.9%
COc1cc(-c2ncn(/C=C\C(=O)OC(C)C)n2)cc(C(F)(F)F)c1	14.1% (active)
C=CC/N=C1\C(=O)C=C2NC(=O)/C(C)=C/C=C\[C@H](OC)[C@@H](OC(N)=O)/C(C)=C/[C@H](C)[C@@H](O)[C@@H](OC)C[C@H](C)CC1=C2O [Tanespimycin]	11.8% (active)
CC[C@H](C)[C@H]1O[C@]2(CC[C@@H]1C)C[C@@H]1C[C@@H](C/C=C(\C)[C@@H](O[C@H]3C[C@H](OC)[C@@H](O[C@H]4C[C@H](OC)[C@@H](O)[C@H](C)O4)[C@H](C)O3)[C@@H](C)/C=C/C=C3\CO[C@@H]4[C@H](O)C(C)=C[C@@H](C(=O)O1)[C@]34O)O2 [Ivermectin]	37.9%
CCOc1nc2cccc(C(=O)OC(C)OC(=O)OC3CCCCC3)c2n1Cc1ccc(-c2ccccc2-c2nn[nH]n2)cc1 (centres undefined) [Candesartan Cilextil]	44.8%
Nc1ccn([C@@H]2O[C@H](CO)[C@@H](O)[C@H]2O)c(=O)n1 [Cytidine]	48.9%
CC#C[C@]1(O)CC[C@H]2[C@@H]3CCC4=CC(=O)CCC4=C3[C@@H](c3ccc(N(C)C)cc3)C[C@@]21C [Mifepristone]	46.9%
CN(C)Cc1ccc(S(=O)(=O)n2ccc(/C=C/C(=O)NO)c2)cc1 [Resminostat]	37.1%
C=CC(=O)Nc1cccc(Sc2nc(Nc3ccc(N4CCN(C)CC4)cc3)ncc2Cl)c1	46.3%
CN1CCN(CCCN2c3ccccc3Sc3ccc(C(F)(F)F)cc32)CC1 [Trifluoperazine]	52%
COc1ccc(S(=O)(=O)Nc2cccnc2Nc2ccc(O)cc2)cc1	23%
COC(=O)[C@]12CCC(C)(C)C[C@@H]1[C@@H]1C(=O)C=C3[C@]4(C)C=C(C#N)C(=O)C(C)(C)[C@@H]4CC[C@@]3(C)[C@]1(C)CC2 [Bardoxolone Methyl]	5.23% (active)
CCCCCCCCCCCCCCCC(=O)OC1C(SC)OC(C(NC(=O)C2CC(CCC)CN2C)C(C)Cl)C(O)C1O (centres undefined) [Clindamycin palmitate HCl]	45.8%
CC(C)OC(=O)C(C)(C)Oc1ccc(C(=O)c2ccc(Cl)cc2)cc1 [Fenofibrate]	45.5%
CC[C@]1(O)C[C@@H]2CN(CCc3c([nH]c4ccccc34)[C@@](C(=O)OC)(c3cc4c(cc3OC)N(C=O)[C@@H]3C45CCN4CC=C[C@](CC)([C@H]45)[C@@H](OC(C)=O)[C@]3(O)C(=O)OC)C2)C1 (some centres undefined) [Vincristine]	16.5% (active)
COc1ccc(-c2cc(=O)c3c(O)cc(O)cc3o2)cc1O [Diosmetin]	42.4%
Cn1cnc2c(F)c(Nc3ccc(Br)cc3F)c(C(=O)NOCCO)cc21	44.7%
O=C[C@H](O)[C@@H](O)[C@H](O)[C@H](O)CO [D-glucose]	42.5%
